# This is a sample that favours compounds with a hit; in the whole collection about 19% have one here.
# ELG1 DNA repair: blocks ELG1-dependent DNA repair in HEK293T cells | hit rate 2.3% among 330,000 | AID 504467 | HEK293T ELG1-luciferase reporter, luminescence, 16 h; DNA damage induced by 5-fluorouridine | Potency, µM (titrated, usually from 46.1 µM), hits mostly inhibitors; note: nearly all actives have a fitted effect of over 55% in size
#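 Overnight (16 hr) co-exposure of 2,000 cells/well to 5-fluorouridine and compound at 37 °C preceded detection. Luciferase was quantified via ONE-Glo luminescence; loss of signal denotes inhibition.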
# TDP1 cell CPT: growth inhibition of DT40 Tdp1-/-;hTDP1 cells with camptothecin (screen for TDP1 inhibitors). Potency, µM (top dose mostly 46.2 µM), usual class: inhibitors. hit rate 12% among 420,000. chicken DT40 Tdp1-/-;hTDP1 cells + 20 nM CPT, ATP luminescence, 48 h; note: nearly all actives have a fitted effect of over 55% in size
#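 Cell growth measured by CellTiter-Glo luminescence after a minimum 48 h, 37 C compound exposure with 20 nM CPT in Tdp1-knockout DT40 cells stably expressing hTDP1, seeded 400/well; qHTS titration format.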
# IL1B secr inh: blocks inflammasome-driven IL-1 beta release | THP-1 LPS/ATP IL-1B secretion, AlphaLISA, 16 h; hits give low values | activity change, % at 57.5 µM | hit rate 4.7% among 360,000 | AID 743279; in the data active = activity change below about -50%; inconclusive = mostly about -30% to -49%
#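 THP-1 cells pretreated 1 hr with compounds (up to 57.5 uM final), then stimulated with LPS (250 ng/mL final) plus ATP (1.25 mM final); secreted IL-1B measured by AlphaLISA after 16 hr, decreased signal indicating inhibition.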
# DT40 TDP1 no CPT: qHTS for Inhibitors of human tyrosyl-DNA phosphodiesterase 1 (TDP1): qHTS in cells in absence of CPT; DT40 Tdp1-/- hTDP1 cells, no CPT, ATP luminescence, 48 h; Potency, µM (doses to about 46.2 µM), hits mostly inhibitors; hit rate 15% among 420,000; AID 686978, 2013; note: nearly all actives have a fitted effect of over 55% in size
#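 Growth kinetics read by CellTiter-Glo luminescence after ≥48 hr at 37 °C. Cells: DT40 Tdp1-/- stably carrying human TDP1, 400 per well, compound exposure in the absence of CPT (DMSO vehicle).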
# Giardia kill: kills Giardia lamblia | Giardia lamblia trophozoite viability | activity change, % at 7.66 µM, hits read low | hit rate 0.15% among 340,000; in the data active = activity change below about -80%; inconclusive = between about -30% and that limit;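 note: parasites exposed to compound for two days anaerobically before the ATP read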
#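 Compounds were tested on trophozoites seeded at 100 cells/well and held 48 hrs at 37 deg C anaerobically. An ATP-based luminescent kit measured the remaining live cells.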
# TDP1 inh: blocks human tyrosyl-DNA phosphodiesterase 1 | recombinant TDP1, AlphaScreen DNA substrate cleavage | Q9NUW8 | Potency, µM (doses to about 130 µM), actives largely listed as inhibitors | hit rate 0.28% among 350,000; note: nearly all actives have a fitted effect of over 40% in size
# Target sequence (Q9NUW8 whole entry, looked up): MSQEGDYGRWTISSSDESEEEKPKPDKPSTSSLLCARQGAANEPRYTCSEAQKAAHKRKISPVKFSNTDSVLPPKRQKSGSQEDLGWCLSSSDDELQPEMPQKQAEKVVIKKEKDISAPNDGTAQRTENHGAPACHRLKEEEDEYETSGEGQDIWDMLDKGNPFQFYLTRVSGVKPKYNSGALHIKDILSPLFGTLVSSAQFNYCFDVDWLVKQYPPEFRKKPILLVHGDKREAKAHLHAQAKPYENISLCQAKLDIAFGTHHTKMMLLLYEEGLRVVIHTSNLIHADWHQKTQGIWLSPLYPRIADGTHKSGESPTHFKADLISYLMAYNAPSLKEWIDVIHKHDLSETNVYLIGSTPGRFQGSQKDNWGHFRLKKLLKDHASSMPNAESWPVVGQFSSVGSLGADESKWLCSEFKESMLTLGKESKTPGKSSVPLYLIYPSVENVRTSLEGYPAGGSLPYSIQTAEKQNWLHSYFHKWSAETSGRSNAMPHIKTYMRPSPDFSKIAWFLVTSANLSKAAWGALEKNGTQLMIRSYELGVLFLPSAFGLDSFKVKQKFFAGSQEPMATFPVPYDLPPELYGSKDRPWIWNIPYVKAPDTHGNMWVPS
#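 Signal: AlphaScreen proximity between streptavidin donor and anti-FITC acceptor beads on intact substrate. Reaction: Tdp1 1 nM, substrate 15 nM final, 5 min RT after 15 min compound preincubation.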
# Hits are given with their value; 0 = inactive; ? = inconclusive; - = no result given; ! = repeats disagree; [ ] = another dose, or the depositor's remark. Unless noted, calls come from the whole dose curve; as a rule, active = well fitted curve in the direction sought with a large enough effect; inconclusive = small, poorly fitted or top-dose-only effect, or another doubt; inactive = no such curve, though single readings can be large; an effect the other way counts as inactive or inconclusive.
SMILES,ELG1 DNA repair,TDP1 cell CPT,IL1B secr inh,DT40 TDP1 no CPT,Giardia kill,TDP1 inh
CCC1CCCCN1c1nc(-c2cccc(OC)c2O)nc2ccccc12 (centres undefined),?,?,0,?,0,0
CN(C)C(=O)c1ccc2c(c1[N+](=O)[O-])C(=O)c1ccccc1C2=O,?,2.9µM,0,5.8µM,0,0
O=C(N/N=C/c1cccc(NC(=O)c2ccc(Cl)cc2)c1)c1cccc(O)c1,0,?,0,13µM,0,-
CCOC(=O)C1CCCN(c2c(Nc3ccc(C)c(C)c3)c(=O)c2=O)C1 (centres undefined),0,16µM,0,?,0,0
COc1ccccc1C(=O)Nc1nnc(SCC(=O)NC2CCCC2)s1,?,?,0,0,0,0
Cc1ccc2oc(=O)cc(CN3CCN(C/C=C/c4ccccc4)CC3)c2c1,0,?,0,16.4µM,0,0
O=c1c2ccccc2oc2cc(NCCCn3ccnc3)ccc12,?,?,0,?,0,-
COc1ccc(C2N(C(=O)N3CCOCC3)CCN2S(=O)(=O)c2ccc(C)cc2)cc1 (centres undefined),0,0,0,0,0,0
CC(=O)c1cccc(OCCCOc2cccc3cccnc23)c1,0,?,0,16µM,0,0
Cc1cccc(NC2CCCCC2NS(=O)(=O)c2ccccc2)c1 (centres undefined),0,0,0,0,0,-
COc1ccc(/C=C/C(=O)c2cc3c(cc2N)OCO3)cc1,?,?,0,23µM,0,0
FC(F)(F)c1ccccc1Cc1c(-c2ccc(Cl)cc2)nc2ccc(Br)cn12,-,?,0,?,-,-
Cc1ccc(NC(=O)c2ccc(=O)[nH]n2)cc1S(=O)(=O)Nc1ccc(SC(F)F)cc1,?,15µM,0,18µM,0,0
O=C(NCc1ccc(OC(F)(F)F)cc1)c1cccc2c1C(=O)c1ccc(N3CCCCC3)cc1S2(=O)=O,0,0,0,0,0,0
O=c1cc(CN2CCN(c3ccccc3)CC2)c2cc(O)c(-c3ccccc3)cc2o1,0,5.8µM,0,10µM,0,0
COc1ccccc1Nc1c2c(nc3ccc(NC(=O)c4ccc(OC)c(OC)c4)cc13)CCCC2,-,23.1µM,-,14.6µM,-,0
COc1cccc(NC(=O)CN(C)C(=O)c2cccc(S(=O)(=O)N3CCN(c4ccc(F)cc4)CC3)c2)c1,?,16µM,0,16µM,0,0
COc1ccc(S(=O)(=O)NCc2cccnc2)cc1,0,0,0,0,0,0
c1ccc2c(Nc3ccc(N4CCOCC4)cc3)nc(N3CCOCC3)nc2c1,9.2µM,?,-70.3,20.6µM,0,-
CC1(C)CC(NC(=O)C2CCN(S(=O)(=O)c3cccc(C(F)(F)F)c3)CC2)CC(C)(C)N1,?,0,0,0,0,0
CCOC(=O)N1CCN(S(=O)(=O)c2ccc(OCC)c(C)c2)CC1,?,?,0,9.2µM,0,0
CCN1CCN(C(=O)c2ccc3c(=O)n(CCc4ccccc4)c(=O)[nH]c3c2)CC1,0,?,0,0,0,0
Cc1ccc(C2=NN(C(=O)CCCC(=O)O)C(c3ccco3)C2)cc1 (centres undefined),?,0,0,0,0,0
Cc1ccc2nc3n(c(=O)c2c1)-c1ncccc1C(=O)NC3Cc1ccc(O)cc1 (centres undefined),-,0,0,0,-,-
CCC1=C2CC[C@H]3C(=O)N(c4ccccc4)C(=O)[C@H]3[C@H]2[C@@]2(C)C(=O)N(Cc3ccccc3)C(=O)N2C1=O,-,-,-,-,-,0
SMILES,ELG1 DNA repair,TDP1 cell CPT,IL1B secr inh,DT40 TDP1 no CPT,Giardia kill,TDP1 inh
FC(F)(F)c1cccc(Cc2noc(CN3CCC(c4ccncc4)CC3)n2)c1,0,5.8µM,0,7.3µM,0,0
CCS(=O)(=O)Nc1cc(C(=O)N[C@H]2CCCCNC2=O)c2c(c1)nc(-c1ccccc1)n2C,-,0,-,0,-,-
O=C(/C=C/c1ccccc1[N+](=O)[O-])N1CCOCC1,0,0,0,0,0,0
CCOc1ccc(CCNC(=O)CCC(=O)Nc2ccc3nc(N4CCN(C)CC4)cc(C)c3c2)cc1OCC,0,?,0,0,0,0
COc1ccc(C(=O)CSc2nnc(CNc3ccc(C)cc3C)n2Cc2ccco2)cc1,?,18µM,?,23µM,0,0
Oc1ccc(O)c(C=NNC(=S)NC2CC3CC2C2C=CCC32)c1 (centres undefined),-,18µM,0,?,-,-
O=C1NC[C@H](Cc2ccccc2)N(CC2CCN(CCC34CC5CC(CC(C5)C3)C4)CC2)C1=O,-,21µM,-73,?,0,-
Cc1ccc(S(=O)(=O)N2C(=O)CCC2C(=O)O/N=C(\N)c2cccc([N+](=O)[O-])c2)cc1 (centres undefined),0,0,0,0,0,0
O=c1[nH]c2ccccc2cc1CN(Cc1cccnc1)S(=O)(=O)c1ccc([N+](=O)[O-])cc1,0,0,0,?,0,0
O=[N+]([O-])c1cc(C(F)(F)F)ccc1NCCOc1ccccc1,?,0,-77.9,0,0,0
Cn1nc(-c2ccc(Cl)cc2)c2cc(C(=O)N3CCN(c4ccccc4)CC3)sc21,?,?,0,?,0,0
C[C@@H]1C[C@H]2[C@@H]3CCC4=CC(=O)C=C[C@]4(C)[C@@]3(F)[C@@H](O)C[C@]2(C)[C@@]1(O)C(=O)COP(=O)(O)O,0,0,0,0,0,0
Cc1ccc(CNC(=O)CCCn2c(=O)c3ccccc3n(Cc3ccc(Cl)cc3)c2=O)cc1,-,0,-,0,-,0[12.3 µM]
COc1ccc(C(=O)c2c3ccc(C(F)(F)F)cc3[n+]([O-])n2CCCC(N)=O)cc1,0,0,0,0,0,0
COc1ccc(N2CCN(C(=O)C(C)n3nc(C)c4sc5ccccc5c4c3=O)CC2)cc1 (centres undefined),-,?,-,16µM,-,0
O=C(O)c1ccccc1C(=O)Nc1cccc([N+](=O)[O-])c1,0,0,0,0,0,0
COc1cccc(N2CCN(C(=O)CC(NC(=O)c3ccccc3)c3ccccc3)CC2)c1 (centres undefined),0,0,0,0,0,0
O=C(Cn1ncc2c3ccccc3n(Cc3ccccc3F)c2c1=O)NCc1ccccc1Cl,-,21µM,-,18µM,-,0
COc1ccc(C)cc1NC(=O)Nc1cccc(OCc2cc(=O)n3ccc(C)cc3n2)c1,-,9.2µM,-,9.2µM,-,0
Cc1cc(N2CCN(C)CC2)nc2ccc(NC(=O)Nc3cccc(Cl)c3)cc12,-,8.2µM,-,4.6µM,-,0
COc1ccc(CNC(=O)CCc2nc3cccnc3n2Cc2ccccc2)cc1,-,?,-,0,-,0
CCCCCCSc1ccc([C@H]2N[C@@](CC(C)C)(C(=O)OC)[C@H]3C(=O)N(C)C(=O)[C@@H]23)cc1OC,?,?,-53,18µM,0,-
CCN(CC)S(=O)(=O)c1ccc2c(c1)N(CC(=O)N1CCN(c3cccc(C)c3)C(C)C1)C(=O)CO2 (centres undefined),-,?,-,?,-,0
COc1ccc(F)c(CN2CCC3(CCC(CNC(=O)c4cc(C)nn4C)O3)CC2)c1 (centres undefined),-,?,-,15µM,-,-
CCOC(=O)N1CCN(c2c(NCc3ccc(Cl)cc3)c(=O)c2=O)CC1,0,4.1µM,0,5.8µM,0,0
COc1ccccc1Nc1c2c(nc3ccc(NC(=O)c4cccc(OC)c4OC)cc13)CCCC2,-,5.8µM,-,13µM,-,0
Cc1ccc2cccc(S(=O)(=O)N3CCCc4ccccc43)c2n1,?,?,0,?,0,0
CCCNC(=O)c1ccc(S(=O)(=O)c2ccc(OC)cc2)c([N+](=O)[O-])c1,?,5.2µM,-92,4.1µM,0,-

# Screens as filed in PubChem BioAssay.
